# Measurements as given in PubChem BioAssay (NCATS).
# A number with no mark means an inactive call. Results filed as inconclusive are left out. Where a call stands in place of a potency, no number is given. The source made the active and inactive calls. Unless noted, the call rests on the fitted dose curve; in most records, active means well fitted curve in the direction sought with a large enough effect; inconclusive means small, poorly fitted or top-dose-only effect, or another doubt; inactive means no such curve, though single readings can be large; an effect the other way counts as inactive or inconclusive.
# Assays:
# [1] = P-glycoprotein substrates identified in KB-8-5-11 adenocarcinoma cell line, qHTS therapeutic library screen (AID 1346987); further: nearly all actives have a fitted effect of over 65% in size; further: potency means the concentration at half of the fitted maximal effect; on activity change, negative = cytotoxicity: series mostly up to about 44 µM
# Method in brief: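 Steps: plate 500 KB-8-5-11 cells/well in DMEM + 10% FCS (colchicine removed); pin compounds in dose-response; incubate 72 h, 37 degree C, 5% CO2; add CellTiter-Glo, 5 min; read luminescence.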
# [2] = Natriuretic polypeptide receptor (hNpr1) antagonism - Pilot counterscreen GloSensor control cell line (AID 1347045; calls by dose curve; further: series mostly up to about 38 µM)
# Method in brief: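 Luminescence was read before and 20 min after adding 50 uM SNP, which stimulates soluble guanylyl cyclase. The HEK293 cells expressing the GloSensor cGMP sensor had been preloaded with 2% reagent for 2 h and treated with compound.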
# [3] = biological target: Atrial natriuretic peptide receptor 1 (Homo sapiens) (UniProt P16066); assay: Natriuretic polypeptide receptor (hNpr1) antagonism - Pilot screen (AID 1347049; calls by dose curve;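 further: agonist-evoked cGMP luminescence read 20 min after hNppA addition; series mostly up to about 58 µM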)
# Atrial natriuretic peptide receptor 1 (Homo sapiens), sequence (P16066 whole entry, looked up): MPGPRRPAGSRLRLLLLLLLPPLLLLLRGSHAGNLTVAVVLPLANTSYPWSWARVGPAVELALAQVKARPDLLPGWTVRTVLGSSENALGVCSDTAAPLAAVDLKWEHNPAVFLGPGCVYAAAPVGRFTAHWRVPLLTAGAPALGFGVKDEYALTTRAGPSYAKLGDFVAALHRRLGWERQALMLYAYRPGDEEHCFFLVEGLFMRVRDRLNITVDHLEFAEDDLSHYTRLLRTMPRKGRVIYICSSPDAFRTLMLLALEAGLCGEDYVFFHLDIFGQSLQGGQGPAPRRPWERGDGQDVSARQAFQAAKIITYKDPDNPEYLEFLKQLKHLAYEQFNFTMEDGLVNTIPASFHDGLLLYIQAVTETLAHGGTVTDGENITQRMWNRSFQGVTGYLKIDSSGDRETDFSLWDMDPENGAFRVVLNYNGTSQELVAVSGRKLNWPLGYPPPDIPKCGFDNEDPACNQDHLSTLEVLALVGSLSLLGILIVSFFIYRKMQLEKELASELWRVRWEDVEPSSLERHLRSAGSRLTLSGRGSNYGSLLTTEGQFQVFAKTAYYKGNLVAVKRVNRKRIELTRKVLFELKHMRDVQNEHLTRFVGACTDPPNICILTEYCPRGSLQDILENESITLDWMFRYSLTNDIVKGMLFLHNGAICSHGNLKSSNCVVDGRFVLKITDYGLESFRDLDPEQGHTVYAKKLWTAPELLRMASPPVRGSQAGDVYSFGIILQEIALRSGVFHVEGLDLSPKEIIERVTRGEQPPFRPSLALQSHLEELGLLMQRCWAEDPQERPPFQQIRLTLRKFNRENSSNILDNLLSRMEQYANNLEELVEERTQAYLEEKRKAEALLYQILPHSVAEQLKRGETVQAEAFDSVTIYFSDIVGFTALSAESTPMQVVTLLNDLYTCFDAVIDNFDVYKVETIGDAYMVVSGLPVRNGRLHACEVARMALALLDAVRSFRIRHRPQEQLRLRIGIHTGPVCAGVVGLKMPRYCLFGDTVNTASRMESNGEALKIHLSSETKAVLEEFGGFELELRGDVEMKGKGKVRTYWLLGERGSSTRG
# Method in brief: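 Readout is cGMP-driven firefly luciferase luminescence in HEK293 cells carrying hNpr1 and a PDE5-domain GloSensor, read before and 20 min after 0.1 nM hNppA stimulation. Cells had 2% substrate reagent for 2 h and test compound for 30 min.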
# [4] = biological target: Atrial natriuretic peptide receptor 2 (Homo sapiens) (UniProt P20594); assay: Natriuretic polypeptide receptor (hNpr2) antagonism - Pilot subtype selectivity assay (AID 1347050; calls by dose curve; further: potency means the concentration at half of the fitted maximal effect)
# Atrial natriuretic peptide receptor 2 (Homo sapiens), sequence (P20594 whole entry, looked up): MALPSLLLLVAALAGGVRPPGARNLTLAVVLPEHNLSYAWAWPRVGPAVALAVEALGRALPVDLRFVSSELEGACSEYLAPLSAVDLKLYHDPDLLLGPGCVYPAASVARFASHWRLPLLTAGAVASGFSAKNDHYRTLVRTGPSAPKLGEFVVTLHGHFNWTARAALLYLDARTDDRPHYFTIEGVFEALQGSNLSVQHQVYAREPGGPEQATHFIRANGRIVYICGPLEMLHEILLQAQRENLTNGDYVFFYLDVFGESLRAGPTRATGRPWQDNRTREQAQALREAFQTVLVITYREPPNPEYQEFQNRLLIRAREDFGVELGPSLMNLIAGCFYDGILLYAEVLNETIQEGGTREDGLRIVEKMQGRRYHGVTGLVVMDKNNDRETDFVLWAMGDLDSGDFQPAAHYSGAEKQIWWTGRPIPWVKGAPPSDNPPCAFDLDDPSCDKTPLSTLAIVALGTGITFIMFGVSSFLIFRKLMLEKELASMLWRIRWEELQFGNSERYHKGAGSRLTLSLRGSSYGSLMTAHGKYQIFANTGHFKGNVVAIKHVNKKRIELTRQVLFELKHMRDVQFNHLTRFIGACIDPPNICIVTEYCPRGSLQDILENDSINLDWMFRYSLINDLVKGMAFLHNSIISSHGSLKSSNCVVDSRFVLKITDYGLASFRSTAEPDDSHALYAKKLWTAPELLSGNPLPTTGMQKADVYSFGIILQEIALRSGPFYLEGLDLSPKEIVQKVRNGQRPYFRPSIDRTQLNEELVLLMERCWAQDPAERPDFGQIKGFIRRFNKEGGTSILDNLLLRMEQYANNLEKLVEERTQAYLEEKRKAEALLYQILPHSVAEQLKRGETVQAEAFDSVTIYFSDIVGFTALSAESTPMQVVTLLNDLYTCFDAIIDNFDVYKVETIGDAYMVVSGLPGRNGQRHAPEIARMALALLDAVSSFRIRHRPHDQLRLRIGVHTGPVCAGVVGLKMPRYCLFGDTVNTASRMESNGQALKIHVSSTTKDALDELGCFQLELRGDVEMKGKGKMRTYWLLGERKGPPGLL
# Method in brief: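 Pilot selectivity screen against hNpr2: HEK293 cGMP-sensor cells are treated with LOPAC1280 compounds, then with hNppC peptide at 1 nM final. The cGMP-driven luminescence change over 20 min at room temperature is the read-out.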
# [5] = NS1 protein of Zika virus - qHTS assay to identify small molecule inhibitors in human HEK 293 cells (AID 1347053); further: series mostly up to about 46 µM; nearly all actives have a fitted effect of over 55% in size
# Method in brief: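 HEK 293 cells pretreated with compound for 1 h, then infected with ZIKV MR766 (MOI 0.5) for 24 h at 37 C. NS1 detected by TR-FRET with two anti-NS1 antibodies; normalized to uninfected (0%) and infected (100%) wells.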
# [6] = biological target: T1, Tyrosine-protein phosphatase non-receptor type substrate 1 (Homo sapiens) + Leukocyte surface antigen CD47 (Homo sapiens) (UniProt P78324+Q08722); assay: CD47-SIRPalpha protein protein interaction - LANCE assay qHTS validation (AID 1347057; active means well fitted curve in the direction sought with a large enough effect in the signal ratio, with a control signal flat, not every such curve was filed as active; the % refers to the signal ratio; further: series mostly up to about 38 µM)
# T1 sequence (P78324 whole entry, looked up): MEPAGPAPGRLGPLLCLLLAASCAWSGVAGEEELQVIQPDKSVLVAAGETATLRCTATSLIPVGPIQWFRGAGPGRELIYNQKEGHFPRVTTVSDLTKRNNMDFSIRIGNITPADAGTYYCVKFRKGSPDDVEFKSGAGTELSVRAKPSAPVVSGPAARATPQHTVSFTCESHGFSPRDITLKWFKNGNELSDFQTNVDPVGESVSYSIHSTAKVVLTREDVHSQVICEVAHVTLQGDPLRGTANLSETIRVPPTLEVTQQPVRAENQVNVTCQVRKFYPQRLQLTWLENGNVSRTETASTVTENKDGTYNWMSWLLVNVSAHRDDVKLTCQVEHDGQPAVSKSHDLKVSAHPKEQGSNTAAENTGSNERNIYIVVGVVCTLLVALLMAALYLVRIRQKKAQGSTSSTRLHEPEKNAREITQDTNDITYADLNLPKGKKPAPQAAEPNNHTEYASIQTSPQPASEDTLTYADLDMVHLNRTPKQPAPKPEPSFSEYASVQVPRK
# T1 sequence (Q08722 whole entry, looked up): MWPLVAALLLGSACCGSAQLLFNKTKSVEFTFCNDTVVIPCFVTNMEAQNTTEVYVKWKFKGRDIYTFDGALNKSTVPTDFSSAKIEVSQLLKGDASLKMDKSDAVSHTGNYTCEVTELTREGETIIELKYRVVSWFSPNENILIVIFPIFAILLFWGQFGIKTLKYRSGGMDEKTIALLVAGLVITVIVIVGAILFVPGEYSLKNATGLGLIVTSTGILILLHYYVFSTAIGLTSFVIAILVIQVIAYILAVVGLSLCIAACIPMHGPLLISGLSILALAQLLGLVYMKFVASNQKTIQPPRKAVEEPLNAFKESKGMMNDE
# Method in brief: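 First, His-tagged CD47 and Eu-labelled anti-His antibody met the compound for 30 min; next, site-specifically biotinylated SIRPalpha was added for 30 min; finally streptavidin-APC was added before reading the TR-FRET ratio.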
# [7] = biological target: T1, Tyrosine-protein phosphatase non-receptor type substrate 1 (Homo sapiens) + Leukocyte surface antigen CD47 (Homo sapiens); assay: CD47-SIRPalpha protein protein interaction - HTRF assay qHTS validation (AID 1347058; active means well fitted curve in the direction sought with a large enough effect in the signal ratio, not every such curve was filed as active; the % refers to the signal ratio;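 further: recombinant soluble extracellular CD47 with His tag and biotinylated SIRPalpha domains; series mostly up to about 38 µM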)
# Method in brief: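 TR-FRET read (Ch1/Ch2 ratio) of soluble extracellular CD47 and Avi-biotinylated SIRPalpha domains in PBS pH 7.4 with 0.05% IGEPAL; 7-point compound titration. Sequential 30 min room-temperature steps; non-biotinylated SIRPalpha as control inhibitor.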
# [8] = biological target: T1, Tyrosine-protein phosphatase non-receptor type substrate 1 (Homo sapiens) + Leukocyte surface antigen CD47 (Homo sapiens); assay: CD47-SIRPalpha protein protein interaction - Alpha assay qHTS validation (AID 1347059);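 further: bead proximity luminescence from CD47 binding SIRPalpha after compound preincubation with SIRPalpha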
# Method in brief: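 Binding is measured by AlphaScreen proximity: Ni-NTA acceptor beads capture His-CD47, streptavidin donor beads capture biotin-SIRPalpha. Each of three additions (SIRPalpha with compound, CD47, beads) incubates 30 min at room temperature protected from light.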
# [9] = biological target: Parathyroid hormone/parathyroid hormone-related peptide receptor (Homo sapiens) (UniProt Q03431); assay: qHTS for PTHR1 Agonists: Optimization Screen against the NCGC LOPAC library (AID 1347079);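 further: GloSensor cAMP luminescence in HEK-293 GP2 cells expressing human PTHR1 with IBMX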
# Parathyroid hormone/parathyroid hormone-related peptide receptor (Homo sapiens), sequence (Q03431 whole entry, looked up): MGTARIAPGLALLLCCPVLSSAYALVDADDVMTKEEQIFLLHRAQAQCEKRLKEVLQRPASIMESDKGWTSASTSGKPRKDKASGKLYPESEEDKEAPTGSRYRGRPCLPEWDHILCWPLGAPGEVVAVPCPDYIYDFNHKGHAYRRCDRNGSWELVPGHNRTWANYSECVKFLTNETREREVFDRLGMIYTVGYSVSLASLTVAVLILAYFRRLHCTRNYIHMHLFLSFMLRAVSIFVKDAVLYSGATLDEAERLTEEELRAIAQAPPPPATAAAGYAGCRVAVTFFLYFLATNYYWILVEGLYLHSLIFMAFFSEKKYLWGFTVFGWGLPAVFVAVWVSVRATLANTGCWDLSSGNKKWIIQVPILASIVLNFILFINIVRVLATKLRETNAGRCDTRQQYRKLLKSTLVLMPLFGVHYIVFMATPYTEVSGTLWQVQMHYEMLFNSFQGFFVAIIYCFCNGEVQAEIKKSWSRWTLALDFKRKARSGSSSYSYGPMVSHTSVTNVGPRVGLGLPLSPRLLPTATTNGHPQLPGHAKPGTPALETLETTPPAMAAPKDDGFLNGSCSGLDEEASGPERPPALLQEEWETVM
# Method in brief: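 Agonist readout: GloSensor cAMP luminescence, read after 15 min at room temperature. HEK-293-derived GP2 line carries PTHR1; compounds tested as a titration for 1 hr at 37C in presence of IBMX. M-PTH (1-15) served as control.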
# [10] = qHTS of pediatric cancer cell lines to identify multiple opportunities for drug repurposing: Primary screen for TC32 cells (AID 1347089); further: nearly all actives have a fitted effect of over 60% in size
# Method in brief: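 In the primary qHTS, MIPE compounds were tested at 11 concentrations (0.78 nM to 46 µM) and NPC compounds at 8 (0.59 nM to 46 µM) on TC32 cells for 48 h. CellTiter-Glo luminescence gave viability.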
# [11] = qHTS of pediatric cancer cell lines to identify multiple opportunities for drug repurposing: Primary screen for DAOY cells (AID 1347090); further: series mostly up to about 46 µM; nearly all actives have a fitted effect of over 55% in size
# Method in brief: (§1)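 Cell viability, CellTiter-Glo luminescence; 500-1,000 cells/well, 8- or 11-point titration, 48 h compound exposure at 37 degrees C, 5% CO2. Controls: DMSO neutral, bortezomib 2.3 µM final as positive.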
# [12] = qHTS of pediatric cancer cell lines to identify multiple opportunities for drug repurposing: Primary screen for A673 cells (AID 1347092); further: nearly all actives have a fitted effect of over 45% in size; further: potency means the concentration at half of the fitted maximal effect
# Method in brief: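 48 h compound exposure, A673, 500-1,000 cells/well, 37 degrees C/5% CO2. MIPE: 11-point, 0.78 nM-46 µM; NPC: 8-point, 0.59 nM-46 µM (final). Readout CellTiter-Glo luminescence after 15 min RT.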
# [13] = qHTS of pediatric cancer cell lines to identify multiple opportunities for drug repurposing: Primary screen for BT-37 cells (AID 1347094); further: potency means the concentration at half of the fitted maximal effect
# Method in brief: (§2)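 Phenotypic viability qHTS, 48 h compound exposure, CellTiter-Glo luminescence read-out; multi-concentration dosing so that potency and efficacy derive directly from the primary screen's curves.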
# [14] = qHTS of pediatric cancer cell lines to identify multiple opportunities for drug repurposing: Primary screen for NB-EBc1 cells (AID 1347095)
# Method in brief: as §2
# [15] = qHTS of pediatric cancer cell lines to identify multiple opportunities for drug repurposing: Primary screen for U-2 OS cells (AID 1347096); further: nearly all actives have a fitted effect of over 50% in size
# Method in brief: (§3)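 Cells (500-1,000/well) rested 5 h, then received compounds for 48 h; metabolically active cells were measured by CellTiter-Glo luminescence. Final concentrations spanned up to 46 µM (MIPE, 11-point) or 0.59 nM-46 µM (NPC, 8-point) in primary screens, 11-point in follow-ups.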
# [16] = qHTS of pediatric cancer cell lines to identify multiple opportunities for drug repurposing: Primary screen for Saos-2 cells (AID 1347097); further: nearly all actives have a fitted effect of over 40% in size; further: potency means the concentration at half of the fitted maximal effect
# Method in brief: as §2
# [17] = qHTS of pediatric cancer cell lines to identify multiple opportunities for drug repurposing: Primary screen for NB1643 cells (AID 1347099); further: nearly all actives have a fitted effect of over 50% in size
# Method in brief: as §2
# [18] = qHTS of pediatric cancer cell lines to identify multiple opportunities for drug repurposing: Primary screen for SJ-GBM2 cells (AID 1347091)
# Method in brief: as §1
# [19] = qHTS of pediatric cancer cell lines to identify multiple opportunities for drug repurposing: Primary screen for SK-N-SH cells (AID 1347098); further: nearly all actives have a fitted effect of over 65% in size; further: potency means the concentration at half of the fitted maximal effect
# Method in brief: as §3
# [20] = qHTS of pediatric cancer cell lines to identify multiple opportunities for drug repurposing: Primary screen for SK-N-MC cells (AID 1347093); further: potency means the concentration at half of the fitted maximal effect
# Method in brief: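 Metabolically active cells were quantified by ATP-dependent luminescence (CellTiter-Glo, 15 min at room temperature) following 48 h treatment. Cells had been plated at 500-1,000 per well and settled for 5 h beforehand.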
smiles,measurement,setting,value
CCCC(CCC)C(=O)O,Potency,[1],inactive
same,outcome,[2],inactive
same,outcome,[3],inactive
same,Potency,[4],inactive
same,Potency,[5],inactive
same,outcome,[6],inactive
same,outcome,[7],inactive
same,outcome,[8],inactive
same,outcome,[9],inactive
same,Potency,[10],inactive
same,Potency,[11],inactive
same,Potency,[12],inactive
same,Potency,[13],inactive
same,Potency,[14],inactive
same,Potency,[15],inactive
same,Potency,[16],inactive
same,Potency,[17],inactive
CN([C@@H](Cc1ccc(OS(=O)(=O)c2cccc3cnccc23)cc1)C(=O)N1CCN(c2ccccc2)CC1)S(=O)(=O)c1cccc2cnccc12,"activity change, negative = cytotoxicity",[1],-4.44% [at 5.11 µM]
OC(CN1CCC(Cc2ccc(F)cc2)CC1)c1ccc(Cl)cc1 (stereo not drawn),Potency,[1],inactive
same,outcome,[2],inactive
same,outcome,[3],inactive
same,Potency,[4],inactive
same,Potency,[5],inactive
same,outcome,[6],inactive
same,outcome,[7],inactive
same,outcome,[8],inactive
same,outcome,[9],inactive
same,Potency,[10],inactive
same,Potency,[11],inactive
same,Potency,[12],inactive
same,Potency,[13],inactive
same,Potency,[15],inactive
same,Potency,[16],inactive
C1COC(NC(C2CC2)C2CC2)=N1,Potency,[1],inactive
same,outcome,[2],inactive
same,outcome,[3],inactive
same,Potency,[4],inactive
same,Potency,[5],inactive
same,outcome,[6],inactive
same,outcome,[7],inactive
same,outcome,[8],inactive
same,outcome,[9],inactive
same,Potency,[10],inactive
same,Potency,[11],inactive
same,Potency,[18],inactive
same,Potency,[12],inactive
same,Potency,[13],inactive
same,Potency,[14],inactive
same,Potency,[15],inactive
same,Potency,[16],inactive
same,Potency,[19],inactive
same,Potency,[17],inactive
CCN(CC)CCCC(C)Nc1ccnc2cc(Cl)ccc12 (stereo not drawn),Potency,[1],inactive
same,outcome,[3],inactive
same,Potency,[4],inactive
same,Potency,[5],inactive
same,outcome,[9],inactive
same,Potency,[10],inactive
same,Potency,[18],inactive
same,Potency,[12],2.96 µM (active)
same,Potency,[20],0.0372 µM (active)
same,Potency,[14],inactive
same,Potency,[15],inactive
CC(C)C[C@H](NC(=O)[C@@H](O)[C@H](N)Cc1ccccc1)C(=O)O,Potency,[1],23.5 µM (active)
same,outcome,[2],inactive
same,outcome,[3],inactive
same,Potency,[4],inactive
same,Potency,[5],inactive
same,outcome,[6],inactive
same,outcome,[7],inactive
same,outcome,[8],inactive
same,outcome,[9],inactive
same,Potency,[10],inactive
same,Potency,[20],29.6 µM (active)
same,Potency,[13],27.3 µM (active)
same,Potency,[15],inactive
same,Potency,[16],18.7 µM (active)
same,Potency,[19],24.1 µM (active)
Nc1ncnc2nc(-c3ccc(N4CCOCC4)nc3)cc(-c3cccc(Br)c3)c12,Potency,[1],inactive
same,outcome,[2],inactive
same,outcome,[3],inactive
same,Potency,[4],inactive
same,Potency,[5],inactive
same,outcome,[9],inactive
same,Potency,[10],inactive
same,Potency,[18],inactive
same,Potency,[14],inactive
same,Potency,[16],inactive
Cc1cnc(NC(=O)C2=C(O)c3ccccc3S(=O)(=O)N2C)s1,Potency,[1],inactive
same,Potency,[5],inactive
same,outcome,[6],inactive
same,outcome,[7],inactive
same,outcome,[8],inactive
same,outcome,[9],inactive
same,Potency,[10],inactive
same,Potency,[11],inactive
same,Potency,[12],inactive
same,Potency,[20],inactive
same,Potency,[13],inactive
same,Potency,[14],inactive
same,Potency,[15],inactive
same,Potency,[16],inactive
same,Potency,[19],inactive
same,Potency,[17],inactive
Cc1[nH]c(=O)c(C#N)cc1-c1ccc2nccn2c1,Potency,[1],inactive
same,outcome,[2],inactive
same,outcome,[3],inactive
same,Potency,[4],inactive
same,Potency,[5],inactive
same,outcome,[6],inactive
same,outcome,[7],inactive
same,outcome,[8],inactive
same,outcome,[9],inactive
same,Potency,[10],inactive
same,Potency,[11],inactive
same,Potency,[12],inactive
same,Potency,[20],inactive
same,Potency,[13],inactive
same,Potency,[14],inactive
same,Potency,[15],inactive
same,Potency,[16],inactive
same,Potency,[19],inactive
same,Potency,[17],inactive
O=C1CCC(N2C(=O)c3ccccc3C2=O)C(=O)N1 (stereo not drawn),Potency,[1],inactive
same,outcome,[2],inactive
same,outcome,[3],inactive
same,Potency,[4],inactive
same,outcome,[6],inactive
same,outcome,[7],inactive
same,outcome,[8],inactive
same,outcome,[9],inactive
same,Potency,[10],inactive
same,Potency,[11],inactive
same,Potency,[18],inactive
same,Potency,[12],inactive
same,Potency,[20],inactive
same,Potency,[13],inactive
same,Potency,[14],inactive
same,Potency,[15],inactive
same,Potency,[16],inactive
same,Potency,[17],inactive
NC(=O)c1cnccn1,Potency,[1],inactive
same,outcome,[2],inactive
same,outcome,[3],inactive
same,Potency,[4],inactive
same,Potency,[5],inactive
same,outcome,[6],inactive
same,outcome,[7],inactive
same,outcome,[8],inactive
same,outcome,[9],inactive
same,Potency,[10],inactive
same,Potency,[11],inactive
same,Potency,[12],inactive
same,Potency,[20],inactive
same,Potency,[13],inactive
same,Potency,[14],inactive
same,Potency,[15],inactive
same,Potency,[16],inactive
same,Potency,[17],inactive
CC(C[N+](C)(C)C)OC(N)=O (stereo not drawn),Potency,[1],inactive
same,outcome,[2],inactive
same,outcome,[3],inactive
same,Potency,[4],inactive
same,Potency,[5],inactive
same,outcome,[6],inactive
same,outcome,[7],inactive
same,outcome,[8],inactive
same,outcome,[9],inactive
same,Potency,[10],inactive
same,Potency,[11],inactive
same,Potency,[18],inactive
same,Potency,[12],inactive
same,Potency,[20],inactive
same,Potency,[13],inactive
same,Potency,[14],inactive
same,Potency,[15],inactive
same,Potency,[16],inactive
same,Potency,[19],inactive
NCCCC(N)(C(=O)O)C(F)F (stereo not drawn),Potency,[1],inactive
same,outcome,[2],inactive
same,outcome,[3],inactive
same,Potency,[4],inactive
same,Potency,[5],inactive
same,outcome,[6],inactive
same,outcome,[7],inactive
same,outcome,[8],inactive
same,outcome,[9],inactive
same,Potency,[10],inactive
same,Potency,[11],inactive
same,Potency,[18],inactive
same,Potency,[13],inactive
same,Potency,[14],inactive
same,Potency,[15],inactive
same,Potency,[16],inactive
O=C(O)COCCN1CCN(C(c2ccccc2)c2ccc(Cl)cc2)CC1 (stereo not drawn),Potency,[1],inactive
same,outcome,[2],inactive
same,outcome,[3],inactive
same,Potency,[4],13.1 µM (active)
same,Potency,[5],inactive
same,outcome,[6],inactive
same,outcome,[7],inactive
same,outcome,[8],inactive
same,outcome,[9],inactive
same,Potency,[10],inactive
same,Potency,[11],inactive
same,Potency,[18],inactive
same,Potency,[12],inactive
same,Potency,[20],inactive
same,Potency,[13],inactive
same,Potency,[14],inactive
same,Potency,[15],inactive
same,Potency,[16],inactive
same,Potency,[17],inactive
